Reference: PubChem BioAssay (NCATS)
Results filed as inconclusive are left out. Where a call stands in place of a potency, no number is given. The source made the active and inactive calls. Unless noted, calls follow the shape of the dose curve; as a rule, active = well fitted curve in the direction sought with a large enough effect; inconclusive = small, poorly fitted or top-dose-only effect, or another doubt; inactive = no such curve, though single readings can be large; an effect the other way counts as inactive or inconclusive.

What was measured:
[1] = NS1 protein of Zika virus - qHTS assay to identify small molecule inhibitors in human HEK 293 cells (AID 1347053); also: series mostly up to about 46 µM; nearly all actives have a fitted effect of over 55% in size
Outline: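 Compound-treated (1 h pre-infection) HEK 293 cells infected with ZIKV MR766, MOI = 0.5; after 24 h at 37 C, NS1 read by TR-FRET; data normalized to uninfected and infected controls.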

[2] = molecular target: T1, Tyrosine-protein phosphatase non-receptor type substrate 1 (Homo sapiens) + Leukocyte surface antigen CD47 (Homo sapiens) (UniProt P78324+Q08722); experiment: CD47-SIRPalpha protein protein interaction - LANCE assay qHTS validation (AID 1347057; active = well fitted curve in the direction sought with a large enough effect in the signal ratio, with a control signal flat, not every such curve was filed as active; the % refers to the signal ratio; also: series mostly up to about 38 µM)
T1 sequence (P78324 whole entry, looked up, the tested form may be a part): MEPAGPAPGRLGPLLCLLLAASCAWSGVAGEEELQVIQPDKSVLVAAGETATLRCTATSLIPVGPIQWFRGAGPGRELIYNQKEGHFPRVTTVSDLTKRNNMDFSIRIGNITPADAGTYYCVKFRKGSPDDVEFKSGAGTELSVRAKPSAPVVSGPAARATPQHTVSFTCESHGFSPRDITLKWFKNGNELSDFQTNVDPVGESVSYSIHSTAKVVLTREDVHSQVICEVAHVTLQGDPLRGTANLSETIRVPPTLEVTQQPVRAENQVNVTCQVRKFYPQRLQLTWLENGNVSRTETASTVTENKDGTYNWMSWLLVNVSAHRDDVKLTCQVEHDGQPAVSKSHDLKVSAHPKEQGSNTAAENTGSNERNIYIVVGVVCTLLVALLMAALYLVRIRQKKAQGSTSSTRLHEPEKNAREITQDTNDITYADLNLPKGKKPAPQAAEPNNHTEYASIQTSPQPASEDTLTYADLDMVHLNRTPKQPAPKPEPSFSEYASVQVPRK
T1 sequence (Q08722 whole entry, looked up, the tested form may be a part): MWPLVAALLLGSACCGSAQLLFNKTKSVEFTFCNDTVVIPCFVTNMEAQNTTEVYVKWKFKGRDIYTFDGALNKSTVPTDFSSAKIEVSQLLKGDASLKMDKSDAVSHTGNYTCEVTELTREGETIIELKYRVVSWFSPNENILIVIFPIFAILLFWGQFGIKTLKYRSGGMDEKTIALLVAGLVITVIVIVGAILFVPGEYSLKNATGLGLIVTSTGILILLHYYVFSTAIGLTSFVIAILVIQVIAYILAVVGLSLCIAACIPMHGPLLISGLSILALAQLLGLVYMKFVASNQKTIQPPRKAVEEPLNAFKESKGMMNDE
Outline: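 Inhibition of soluble CD47/SIRPalpha ectodomain association by titrated compounds, measured as 665/615 nm time-resolved FRET ratio after sequential 30 min room-temperature incubations.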

[3] = molecular target: T1, Tyrosine-protein phosphatase non-receptor type substrate 1 (Homo sapiens) + Leukocyte surface antigen CD47 (Homo sapiens); experiment: CD47-SIRPalpha protein protein interaction - HTRF assay qHTS validation (AID 1347058; active = well fitted curve in the direction sought with a large enough effect in the signal ratio, not every such curve was filed as active; the % refers to the signal ratio; also: series mostly up to about 38 µM)
Outline: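 Soluble extracellular domains (6His-CD47, Avi-tag-biotinylated SIRPalpha) in PBS pH 7.4 with 0.05% IGEPAL CA-630. Compounds were preincubated 30 min at RT with CD47 and anti-His-Eu, then SIRPalpha and SAV-XL665 were added. TR-FRET 665/615 ratio.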

[4] = molecular target: T1, Tyrosine-protein phosphatase non-receptor type substrate 1 (Homo sapiens) + Leukocyte surface antigen CD47 (Homo sapiens); experiment: CD47-SIRPalpha protein protein interaction - Alpha assay qHTS validation (AID 1347059);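 also: bead proximity luminescence from CD47 binding SIRPalpha after compound preincubation with SIRPalpha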; also: potency is read from the fitted curve at half-maximal effect
Outline: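 In PBS (pH 7.4) with 0.05% IGEPAL CA-630, compound is preincubated with biotin-Avi-SIRPalpha ectodomain before His-CD47 ectodomain and affinity beads are added. Light-protected room-temperature incubations; AlphaScreen readout.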

[5] = molecular target: Parathyroid hormone/parathyroid hormone-related peptide receptor (Homo sapiens) (UniProt Q03431); experiment: qHTS for PTHR1 Agonists: Optimization Screen against the NCGC LOPAC library (AID 1347079);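 also: GloSensor cAMP luminescence in HEK-293 GP2 cells expressing human PTHR1 with IBMX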; also: potency is read from the fitted curve at half-maximal effect
Sequence of Parathyroid hormone/parathyroid hormone-related peptide receptor (Homo sapiens) (Q03431 whole entry, looked up): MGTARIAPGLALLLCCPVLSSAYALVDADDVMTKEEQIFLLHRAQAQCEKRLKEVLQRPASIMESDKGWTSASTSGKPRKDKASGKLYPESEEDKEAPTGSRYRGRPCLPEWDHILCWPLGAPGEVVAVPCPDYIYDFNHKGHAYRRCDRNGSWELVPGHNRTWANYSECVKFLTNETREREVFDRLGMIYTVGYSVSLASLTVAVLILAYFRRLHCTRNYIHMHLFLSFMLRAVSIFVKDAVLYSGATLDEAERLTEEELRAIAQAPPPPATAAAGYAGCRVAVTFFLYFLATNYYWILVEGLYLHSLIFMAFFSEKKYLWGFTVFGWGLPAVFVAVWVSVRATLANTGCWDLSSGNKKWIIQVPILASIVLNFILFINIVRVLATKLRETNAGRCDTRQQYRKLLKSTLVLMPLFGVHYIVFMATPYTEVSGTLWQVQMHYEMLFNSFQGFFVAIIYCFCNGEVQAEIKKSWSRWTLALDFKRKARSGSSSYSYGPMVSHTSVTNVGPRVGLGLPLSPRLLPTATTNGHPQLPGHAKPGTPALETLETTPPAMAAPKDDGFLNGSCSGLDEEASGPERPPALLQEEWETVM
Outline: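 Signal increase flags agonism. GP2 cells, derived from HEK-293, express human PTHR1 and a GloSensor cAMP construct.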

[6] = test system: Zika virus NS2B-NS3 protease (unlinked); experiment: Optimization of GU AMC qHTS for Zika virus inhibitors: Unlinked NS2B-NS3 protease assay (AID 1347151); also: nearly all actives have a fitted effect of over 80% in size; also: potency is read from the fitted curve at half-maximal effect
Outline: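 Noncovalent NS2B hydrophilic domain–NS3 protease complex (25 nM final) in 10 mM Tris-HCl pH 8.0, 0.01% Tween 20; AMC substrate, room temperature 15 min (~20% conversion); fluorescence change normalized, 4-parameter Hill fit.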

[7] = molecular target: N-terminal Xaa-Pro-Lys N-methyltransferase 1 (Homo sapiens) (UniProt Q9BV86); experiment: qHTS Assay for Inhibitors of N-terminal methyltransferase 1 (NTMT1): LOPAC validation of the NTMT1 SAHH-coupled ThioGlo3 Assay (AID 1347143);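 also: SAH from peptide methylation measured as thiol fluorescence via SAHH coupling and ThioGlo3; nearly all actives have a fitted effect of over 70% in size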; also: potency is read from the fitted curve at half-maximal effect
Sequence of N-terminal Xaa-Pro-Lys N-methyltransferase 1 (Homo sapiens) (Q9BV86 whole entry, looked up): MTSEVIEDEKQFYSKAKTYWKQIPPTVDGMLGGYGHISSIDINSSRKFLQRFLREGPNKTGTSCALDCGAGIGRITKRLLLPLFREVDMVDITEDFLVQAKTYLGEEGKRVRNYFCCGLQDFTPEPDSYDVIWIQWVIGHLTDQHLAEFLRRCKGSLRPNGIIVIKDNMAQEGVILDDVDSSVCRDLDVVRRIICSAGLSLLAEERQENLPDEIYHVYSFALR
Outline: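 In this qHTS pilot against the LOPAC set, 125nM NTMT1 met compounds tested at multiple concentrations, and fluorescence was normalized to background.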

Furin (Homo sapiens) = Furin (Homo sapiens) (UniProt P09958); experiment: Furin counterscreen qHTS for Zika virus inhibitors (AID 1347149); also: potency is read from the fitted curve at half-maximal effect; nearly all actives have a fitted effect of over 70% in size
Sequence of Furin (Homo sapiens) (P09958 whole entry, looked up): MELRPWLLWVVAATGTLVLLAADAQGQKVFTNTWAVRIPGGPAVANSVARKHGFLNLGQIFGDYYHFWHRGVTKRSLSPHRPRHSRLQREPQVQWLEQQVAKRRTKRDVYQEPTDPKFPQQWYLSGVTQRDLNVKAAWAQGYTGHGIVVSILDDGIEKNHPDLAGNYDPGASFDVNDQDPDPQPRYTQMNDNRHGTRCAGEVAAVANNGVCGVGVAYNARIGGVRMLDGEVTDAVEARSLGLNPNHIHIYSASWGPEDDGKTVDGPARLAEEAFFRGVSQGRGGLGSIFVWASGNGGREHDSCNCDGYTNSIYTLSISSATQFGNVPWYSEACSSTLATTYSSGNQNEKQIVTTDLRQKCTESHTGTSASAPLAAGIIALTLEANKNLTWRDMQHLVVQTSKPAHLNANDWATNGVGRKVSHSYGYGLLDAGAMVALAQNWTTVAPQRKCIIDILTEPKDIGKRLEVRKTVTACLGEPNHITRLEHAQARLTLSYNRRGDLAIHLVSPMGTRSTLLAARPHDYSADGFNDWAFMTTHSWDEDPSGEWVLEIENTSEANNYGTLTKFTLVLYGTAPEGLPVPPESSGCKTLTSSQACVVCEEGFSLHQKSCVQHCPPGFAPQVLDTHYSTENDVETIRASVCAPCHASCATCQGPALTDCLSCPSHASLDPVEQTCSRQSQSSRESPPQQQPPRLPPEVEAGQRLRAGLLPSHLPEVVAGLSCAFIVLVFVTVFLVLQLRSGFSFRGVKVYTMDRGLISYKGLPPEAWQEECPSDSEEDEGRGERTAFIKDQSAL
Outline: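 Counterscreen measures cleavage of 2 microM BOC-RVRR-AMC, below its ~15 microM Km, by 5 nM full-length human furin at pH 7.0 after a 15-min compound preincubation. Inhibition derives from the 15-min fluorescence increase at 37C.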

[8] = test system: Zika virus NS2B-NS3 protease (linked construct); experiment: Confirmatory screen NINDS AMC qHTS for Zika virus inhibitors (AID 1347152); also: potency is read from the fitted curve at half-maximal effect; nearly all actives have a fitted effect of over 70% in size
Outline: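 Linked NS2B-NS3 protease, 1 nM, in 10 mM Tris-HCl pH 8.0, 0.01% Tween 20; compounds preincubated 15 min at room temperature. Nle-KRR-AMC 10 microM (Km 18.3 µM); 15-min fluorescence change (340/450 nm) fitted to 4-parameter Hill.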

[9] = test system: Zika virus NS2B-NS3 protease (unlinked complex); experiment: Confirmatory screen GU AMC qHTS for Zika virus inhibitors (AID 1347153); also: nearly all actives have a fitted effect of over 70% in size
Outline: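 Unlinked enzyme 25 nM, Tris pH 8.0/0.01% Tween 20; cpd 15 min RT, dark; + AMC substrate 10 µM (Km 18.3 µM); 340/450 nm read at t0 and 15 min; % inhibition → 4-param fit.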

SMILES | Potency [1] | Potency [2] | outcome [3] | Potency [4] | Potency [5] | Potency [6] | Potency [7] | Potency (Furin (Homo sapiens)) | Potency [8] | Potency [9]
CN1C2CCC1CC(OC(c1ccccc1)c1ccccc1)C2 (stereo not drawn) | inactive | inactive | inactive | inactive | inactive | inactive |  |  |  | 
O=C(O)/C=C/c1cnc[nH]1 | inactive | inactive | inactive | inactive |  |  | inactive |  |  | 
CCCn1c(=O)c2c(ncn2C)n(CCC)c1=O | inactive | inactive | inactive | inactive |  | inactive | inactive |  |  | 
Cc1ccccc1/C=C/C1=NCCN1 | inactive | inactive | inactive | inactive | inactive | inactive |  |  |  | 
CNC(=O)c1cc2c(cn1)[nH]c1ccccc12 | inactive | inactive | inactive | inactive |  |  | 56.2 µM (active) | 24.1 µM (active) | 24.1 µM (active) | inactive
CC(C)C[C@H](NC(=O)C1OC1C(=O)O)C(=O)NCCCCN=C(N)N (stereo partly drawn) | inactive | inactive | inactive | inactive | inactive | inactive |  |  |  | 
O=C(O)c1cccnc1C(=O)O | inactive | inactive | inactive | 16.5 µM (active) | inactive | inactive |  |  |  | 
NCCNS(=O)(=O)c1cccc2c(Cl)cccc12 | inactive | inactive | inactive | inactive | inactive | inactive |  |  |  | 
CCC1(O)CC2CN(CCc3c([nH]c4ccccc34)[C@@](C(=O)OC)(c3cc4c(cc3OC)N(C=O)C3[C@]45CCN4CC=C[C@@](CC)([C@@H](OC(C)=O)[C@]3(O)C(=O)OC)[C@H]45)C2)C1 (stereo partly drawn) | inactive | inactive | inactive | inactive | inactive | inactive |  |  |  | 
Nc1ncnc2c1nc(Br)n2C1OC2COP(=O)(O)O[C@@H]2C1O (stereo partly drawn) | inactive | inactive | inactive | inactive | inactive | inactive |  |  |  | 
CN1CCCC1CCOC(C)(c1ccccc1)c1ccc(Cl)cc1 (stereo not drawn) | inactive | inactive | inactive | inactive | inactive | inactive |  |  |  | 
[Li+] | inactive | inactive | inactive | inactive | inactive | inactive |  |  |  | 
NCC(O)C1CCCCCCC1 (stereo not drawn) | inactive | inactive | inactive | inactive | inactive | inactive |  |  |  | 
CCN(CC)CCCCCCCCOC(=O)c1cc(OC)c(OC)c(OC)c1 | inactive | inactive | inactive | inactive | inactive | inactive |  |  |  | 
CC(=O)[C@H]1CCC2C3CC=C4C[C@@H](OS(=O)(=O)O)CC[C@]4(C)C3CC[C@@]21C (stereo partly drawn) | inactive | inactive | inactive | inactive | inactive | inactive |  |  |  | 
C[C@]12C=CC(=O)C=C1CC[C@@H]1C2=CC[C@]2(C)[C@@H](C(=O)CN3CCN(c4cc(N5CCCC5)nc(N5CCCC5)n4)CC3)CC[C@@H]12 | inactive | inactive | inactive | inactive | inactive | inactive |  |  |  | 
CNCCNS(=O)(=O)c1cccc2cnccc12 | inactive | inactive | inactive | inactive | inactive | inactive |  |  |  | 
CN(C)CCC(c1ccc(Br)cc1)c1ccccn1 (stereo not drawn) | inactive | inactive | inactive | inactive |  | inactive | inactive |  |  | 
CC(N)=NCCCC[C@@H](N)C(=O)O | inactive | inactive | inactive | inactive | inactive | inactive |  |  |  | 
CCC(=O)N1CCN(C(=O)c2ccccc2)CC1 | inactive | inactive | inactive | inactive | inactive | inactive |  |  |  | 
O=c1[nH]c2ccccc2c2ccccc12 | inactive | inactive | inactive | inactive | inactive | 26.7 µM (active) |  |  |  | 
C=CC1(C)CC(=O)C2(O)C(C)(O1)C(OC(C)=O)C(O)C1C(C)(C)CCC(O)C12C (stereo not drawn) | inactive | inactive | inactive | inactive | 21.2 µM (active) | inactive |  |  |  | 
NCCCNCCCCNCCCN | inactive | inactive | inactive | inactive | inactive | inactive |  |  |  | 
CC(N)(Cc1ccc(O)cc1)C(=O)O (stereo not drawn) | inactive | inactive | inactive | inactive |  | inactive | inactive |  |  | 
NC(N)=NC(N)=Nc1ccccc1 | inactive | inactive | inactive | inactive |  | inactive | inactive |  |  | 
c1ccc(C(NCCNC(c2ccccc2)c2ccccc2)c2ccccc2)cc1 | inactive | inactive | inactive | inactive |  |  | inactive |  |  | 
CC(=O)O[C@H]1Cc2ccccc2N(C(N)=O)c2ccccc21 | inactive | inactive | inactive | inactive | inactive | inactive |  |  |  | 
CC(C)NC[C@H](O)COc1ccc(CC(N)=O)cc1 | inactive | inactive | inactive | inactive |  | inactive | inactive |  |  | 
